# Experimental data as given in PubChem BioAssay (Tox21).
# Several values for one entry are separate records, joined by “and”; a condition that tells them apart may be missing. Equal entries are not always repeated. Results filed as inconclusive are left out. A call without a number means that no potency is given here. The source holds several records for some structures; these can differ, active in one and inactive in another. Activity calls are given as the source filed them. Calls follow the shape of the full dose curve.
# Legend:
# [1] = molecular target: Acetylcholinesterase (Homo sapiens) (UniProt P22303); experiment: Acetylcholinesterase (AChE) small molecule antagonists: colormetric cell-based qHTS assay (AID 1347395); also: nearly all actives have a fitted effect of over 30% in size; also: potency is read from the fitted curve at half-maximal effect
# Chain of Acetylcholinesterase (Homo sapiens) (P22303 whole entry, looked up): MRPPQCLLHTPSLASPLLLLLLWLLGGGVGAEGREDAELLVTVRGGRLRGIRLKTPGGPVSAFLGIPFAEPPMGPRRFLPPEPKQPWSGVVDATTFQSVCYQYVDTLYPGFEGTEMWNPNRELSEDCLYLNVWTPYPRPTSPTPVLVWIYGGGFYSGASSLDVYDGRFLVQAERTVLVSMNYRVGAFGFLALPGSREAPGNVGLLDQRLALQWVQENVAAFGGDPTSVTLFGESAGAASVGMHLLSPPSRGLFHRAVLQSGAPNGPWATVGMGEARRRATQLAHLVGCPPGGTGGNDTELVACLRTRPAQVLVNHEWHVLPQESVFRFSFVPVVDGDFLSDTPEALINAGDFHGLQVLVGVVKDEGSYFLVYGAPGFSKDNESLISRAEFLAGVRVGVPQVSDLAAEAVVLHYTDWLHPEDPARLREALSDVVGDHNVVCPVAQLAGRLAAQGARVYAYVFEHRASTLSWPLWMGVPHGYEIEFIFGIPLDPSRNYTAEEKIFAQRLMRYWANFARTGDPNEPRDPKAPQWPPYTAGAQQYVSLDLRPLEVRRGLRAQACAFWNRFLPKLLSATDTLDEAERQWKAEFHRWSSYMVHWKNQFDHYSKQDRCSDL
# How it was run: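 Neuroblastoma line SH-SY5Y supplied the enzyme; cells were preincubated with compound for 30 min at 37 C and 5% CO2. Acetylthiocholine with DTNB was then added for 90 min at 37 C, and thiocholine was measured by colour.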
# [2] = molecular target: Acetylcholinesterase (Homo sapiens) (UniProt P22303); experiment: Acetylcholinesterase (AChE) small molecule antagonists: enzyme-based qHTS assay (AID 1347397); conditions: Potency: AChE enzyme activity inhibition; outcome: AChE enzyme activity inhibition; also: nearly all actives have a fitted effect of over 55% in size; also: potency is read from the fitted curve at half-maximal effect
# How it was run: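 Human recombinant acetylcholinesterase; substrate acetylthiocholine; thiocholine quantified with DTNB (colorimetric). Compound preincubation 30 min RT; reaction 10 min RT.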
# [3] = molecular target: Acetylcholinesterase (Homo sapiens) (UniProt P22303); experiment: Acetylcholinesterase (AChE) small molecule antagonists: fluorescence cell-based qHTS assay (AID 1347398); conditions: Potency: AChE activity; outcome: AChE activity; also: nearly all actives have a fitted effect of over 50% in size; also: potency is read from the fitted curve at half-maximal effect
# How it was run: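 Thiocholine generated from acetylthiocholine by SH-SY5Y cell AChE is detected with Thiolite Green (Ex/Em 490/520 nm) after 40 min at room temperature, following 30 min compound pretreatment at 37 C.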
# [4] = molecular target: Acetylcholinesterase (Homo sapiens) (UniProt P22303); experiment: Acetylcholinesterase (AChE) small molecule antagonists: enzyme-based qHTS assay with human liver microsomes (AID 1347399); conditions: Potency: qHTS inhibition; outcome: qHTS inhibition; also: nearly all actives have a fitted effect of over 60% in size
# How it was run: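 Recombinant human AChE (50 mU/mL in the enzyme mix) and human liver microsomes (0.25 mg/mL final) were preincubated with compound and NADPH (0.25 mg/mL final) for 30 min at 37 C. Acetylthiocholine/DTNB was then added; thiocholine was read colorimetrically after 10 min at room temperature.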
structure (smiles),measurement,setting,value
CCCC1O[C@@H]2C[C@H]3[C@@H]4CCC5=CC(=O)C=C[C@]5(C)[C@H]4[C@@H](O)C[C@]3(C)[C@]2(C(=O)CO)O1 (some centres undefined),Potency,[1],inactive
same,Potency,[2],inactive
same,Potency,[3],inactive
same,Potency,[4],inactive
CCCCCCO,Potency,[1],inactive
same,Potency,[2],inactive
same,Potency,[3],inactive
same,Potency,[4],inactive
COc1cc(CNC(=O)CCCC/C=C/C(C)C)ccc1O,Potency,[1],inactive
same,Potency,[2],inactive
same,Potency,[3],inactive
same,Potency,[4],inactive
C=CCNc1nc(NCC=C)nc(N2CCN(C(c3ccc(F)cc3)c3ccc(F)cc3)CC2)n1,outcome,[1],inactive
same,outcome,[2],inactive
same,outcome,[3],inactive
same,outcome,[4],inactive
CCCCC/C(C=O)=C\c1ccccc1,Potency,[1],inactive
same,Potency,[2],inactive
same,Potency,[3],inactive
same,Potency,[4],inactive
CCS(=O)(=O)c1ccc(OC)c(C(=O)OC)c1,Potency,[1],inactive
same,Potency,[2],inactive
same,Potency,[3],inactive
same,Potency,[4],inactive
CCCCOCCOCCOCCCC,Potency,[1],inactive
same,Potency,[2],inactive
same,Potency,[3],inactive
same,Potency,[4],inactive
O=C(O)CN(CCOCCOCCN(CC(=O)O)CC(=O)O)CC(=O)O,"activity, negative = inhibition",[1],-1.41% [at 0.435 µM] (inactive)
same,"activity change, negative = inhibition",[2],-0.554% [at 0.435 µM] (inactive)
same,"activity change, negative = inhibition",[3],2.07% [at 0.439 µM] (inactive)
same,"activity change, negative = inhibition",[4],-0.252% [at 0.435 µM] (inactive)
O=C=NCC1CCCC(CN=C=O)C1 (centres undefined),Potency,[1],inactive
same,Potency,[2],inactive
same,Potency,[3],inactive
same,Potency,[4],inactive
NC(Cc1c[nH]c2ccccc12)C(=O)O (centres undefined),Potency,[1],inactive
same,Potency,[2],inactive
same,Potency,[3],inactive
same,Potency,[4],inactive
C=CC(=O)OCCC(=O)O,Potency,[1],82.3 µM (active) and inactive
same,Potency,[2],inactive
same,Potency,[3],inactive
same,Potency,[4],inactive
N=c1ccn2c(n1)O[C@H]1[C@H](O)[C@@H](CO)O[C@H]12,Potency,[1],inactive
same,Potency,[2],inactive
same,Potency,[3],inactive
same,Potency,[4],inactive
COc1ccc(CCO)cc1,Potency,[1],inactive
same,Potency,[2],inactive
same,Potency,[3],inactive
same,Potency,[4],inactive
CC1(C)NC(=O)NC1=O,Potency,[1],inactive
same,Potency,[2],inactive
same,Potency,[3],inactive
same,Potency,[4],inactive
CCCCCC(CC)OC(=O)CCCOc1ccc(Cl)cc1Cl (centres undefined),Potency,[1],inactive
same,Potency,[2],inactive
same,Potency,[3],inactive
same,Potency,[4],inactive
O=C(OCc1ccccc1)c1ccc(O)cc1,Potency,[1],inactive
same,Potency,[2],inactive
same,Potency,[3],inactive
same,Potency,[4],inactive
CC(C)c1cc2c(cc1S(=O)(=O)O)[C@@]1(C)CCC[C@@](C)(C(=O)O)[C@@H]1CC2,Potency,[1],inactive
same,Potency,[2],inactive
same,Potency,[3],inactive
same,Potency,[4],inactive
O=c1oc2c(O)c(O)cc3c(=O)oc4c(O)c(O)cc1c4c23,"activity, negative = inhibition",[1],-4.32% [at 23.6 µM] (inactive)
same,"activity change, negative = inhibition",[2],3.59% [at 23.6 µM] (inactive)
same,"activity change, negative = inhibition",[3],4.39% [at 23.8 µM] (inactive)
same,"activity change, negative = inhibition",[4],-1.34% [at 23.6 µM] (inactive)
CCCCCCCCNC(C)C(O)c1ccc(SC(C)C)cc1 (centres undefined),Potency,[1],inactive
same,Potency,[2],inactive
same,Potency,[3],inactive
same,Potency,[4],inactive
O=C1CCC/C=C\CCCCCCCCCC1,Potency,[1],inactive
same,Potency,[2],inactive
same,Potency,[3],inactive
same,Potency,[4],inactive
CC(C)(O)C(=O)c1ccc(OCCO)cc1,Potency,[1],inactive
same,Potency,[2],inactive
same,Potency,[3],inactive
same,Potency,[4],inactive
C=C1C2CCC(C2)C1(C)C (centres undefined),Potency,[1],inactive
same,Potency,[2],inactive
same,Potency,[3],inactive
same,Potency,[4],inactive
CCCCCCCCCCCCCC[N+](C)(C)C,Potency,[1],inactive
same,Potency,[2],30.6 µM (active) and 70.9 µM (active) and inactive
same,Potency,[3],61.1 µM (active) and 39.9 µM (active)
same,Potency,[4],inactive
O=C(O)c1cc(O)c2c(c1)C(=O)c1cccc(O)c1C2=O,Potency,[1],inactive
same,Potency,[2],inactive
same,Potency,[3],inactive
same,Potency,[4],inactive
C=CC(=O)NC(C)(C)CS(=O)(=O)O,Potency,[1],inactive
same,Potency,[2],inactive
same,Potency,[3],inactive
same,Potency,[4],inactive
Cc1ccccc1C(=O)Nc1ccc(C(=O)N2CCCC(O)c3cc(Cl)ccc32)c(C)c1 (centres undefined),Potency,[1],inactive
same,Potency,[2],inactive
same,Potency,[3],inactive
same,Potency,[4],inactive
c1ccc(COCc2ccccc2)cc1,Potency,[1],inactive
same,Potency,[2],inactive
same,Potency,[3],inactive
same,Potency,[4],inactive
CC(Oc1cc(Cl)ccc1Cl)C(=O)O (centres undefined),Potency,[1],inactive
same,Potency,[2],inactive
same,Potency,[3],inactive
same,Potency,[4],inactive
c1ccc2c(c1)CCC2,Potency,[1],inactive
same,Potency,[2],inactive
same,Potency,[3],inactive
same,Potency,[4],inactive
CC(C)(C)OC=O,Potency,[1],inactive
same,Potency,[2],inactive
same,Potency,[3],inactive
same,Potency,[4],inactive
Oc1ccc(Cl)c2cccnc12,Potency,[1],inactive
same,Potency,[2],inactive
same,Potency,[3],inactive
same,Potency,[4],inactive
CCOC(=O)CCC(C)=O,Potency,[1],inactive
same,Potency,[2],inactive
same,Potency,[3],inactive
same,Potency,[4],inactive
CCCCCN(CCCOC)C(=O)C(CCC(=O)O)NC(=O)c1ccc(Cl)c(Cl)c1 (centres undefined),Potency,[1],inactive
same,Potency,[2],inactive
same,Potency,[3],inactive
same,Potency,[4],inactive
O=C1c2cccc(O)c2C(=O)c2c(O)cccc21,Potency,[1],inactive
same,Potency,[2],inactive
same,Potency,[3],inactive
same,Potency,[4],inactive
O=c1c(-c2ccc(O)cc2)coc2cc(O)cc(O)c12,Potency,[1],inactive
same,Potency,[2],inactive
same,Potency,[3],inactive
same,Potency,[4],inactive
C[C@]12C(=O)OC(=O)[C@H]1[C@H]1C=C[C@@H]2C1,Potency,[1],inactive
same,Potency,[2],inactive
same,Potency,[3],inactive
same,Potency,[4],inactive
